PubChem BioAssay (NCI)
Compounds without any hit were thinned out: in the full panel of roughly 79,000, 15% have a hit. Calls of active or inactive are those of the source. Rule as the data show it: active = growth inhibition above about 70%; inactive = the rest.

How the values were obtained:
[1] = NCI Yeast Anticancer Drug Screen. Data for the rad52 strain (AID 147);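 also: 0% = growth of vehicle-treated control cultures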; conditions: S. cerevisiae rad52 mutant growth inhibition, hits give high values
Summary of the method: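 DNA repair-defective yeast; compound exposure; growth scored against vehicle controls.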

[2] = NCI Yeast Anticancer Drug Screen. Data for the mgt1 strain (AID 153); conditions: S. cerevisiae mgt1 mutant growth inhibition, hits give high values
Summary of the method: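 Growth inhibition relative to vehicle controls was scored for the mgt1 yeast strain after compound exposure.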

[3] = NCI Yeast Anticancer Drug Screen. Data for the rad50 strain (AID 155);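 also: 0% = growth of vehicle-only cultures of the same strain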; conditions: S. cerevisiae rad50 strain growth inhibition, hits give high values
Summary of the method: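 Growth of the mutant yeast was measured after compound exposure and referenced to vehicle-treated cultures.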

[4] = NCI Yeast Anticancer Drug Screen. Data for the mec2-1 strain (AID 157); conditions: S. cerevisiae mec2-1 strain, hits give high values
Summary of the method: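 Growth inhibition is read against vehicle-treated controls after compound exposure of the mec2-1 yeast strain, which is defective in DNA damage repair or cell cycle control.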

[5] = NCI Yeast Anticancer Drug Screen. Data for the sgs1 mgt1 strain (AID 161);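 also: 0% = growth of cultures given vehicle only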; conditions: S. cerevisiae sgs1 mgt1 strain, hits give high values
Summary of the method: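 Yeast cells carrying a defined DNA-repair defect were exposed to test compounds. Growth inhibition was measured relative to vehicle-treated controls.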

[6] = NCI Yeast Anticancer Drug Screen. Data for the CLN2oe strain (AID 163);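 also: 0% = growth of vehicle-only control cultures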; conditions: S. cerevisiae CLN2oe strain, hits give high values
Summary of the method: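 Compound-treated yeast; growth vs vehicle ctrl = % inhibition. Genetically altered strain (cell-cycle control).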

[7] = NCI Yeast Anticancer Drug Screen. Data for the cln2 rad14 strain (AID 165);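 also: 0% = growth equal to vehicle treated cultures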; conditions: S. cerevisiae cln2 rad14 strain, hits give high values
Summary of the method: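 Growth inhibition, relative to vehicle-treated controls, is the read-out. The test organism is a yeast strain with defined genetic alterations, cln2 rad14.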

[8] = NCI Yeast Anticancer Drug Screen. Data for the bub3 strain (AID 167); conditions: S. cerevisiae bub3 mutant strain, hits give high values
Summary of the method: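 Whole-cell yeast assay. The mutant strain was incubated with compounds, and growth inhibition was determined by comparison with vehicle-treated cells.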

[9] = NCI Yeast Anticancer Drug Screen. Data for the sgs1 strain (AID 173);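 also: 0% = growth of vehicle-only control cultures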; conditions: S. cerevisiae sgs1 mutant, hits give high values
Summary of the method: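 Compounds applied to genetically altered yeast; growth compared with vehicle-treated cultures to give % inhibition.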

[10] = NCI Yeast Anticancer Drug Screen. Data for the mlh1 rad18 strain (AID 175); conditions: S. cerevisiae mlh1 rad18 strain growth inhibition, hits give high values
Summary of the method: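 Cells of a genetically altered yeast strain, deficient in DNA damage repair, were treated with compound. Their growth was then compared with that of vehicle-treated cultures to give inhibition.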

[11] = NCI Yeast Anticancer Drug Screen. Data for the rad18 strain (AID 177); conditions: S. cerevisiae rad18 mutant growth inhibition, hits give high values
Summary of the method: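 Compounds are applied to a repair-deficient yeast strain, and growth is compared with that of vehicle-treated cultures to give percent inhibition.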

[12] = NCI Yeast Anticancer Drug Screen. Data for the rad50EPP+ strain (AID 151);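 also: 0% = growth of vehicle-treated control cultures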; conditions: S. cerevisiae rad50 mutant strain, hits give high values
Summary of the method: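 rad50EPP+ yeast treated with test compounds. Readout: growth vs vehicle control.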

[13] = NCI Yeast Anticancer Drug Screen. Data for the wt2 strain (AID 169);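 also: 0% = growth of vehicle-treated yeast cultures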; conditions: S. cerevisiae wt2 strain growth inhibition, hits give high values
Summary of the method: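 Compound exposure of yeast; growth compared with vehicle controls; inhibition reported.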

[14] = NCI Yeast Anticancer Drug Screen. Data for the mlh1 strain (AID 171);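 also: 0% = growth of vehicle-treated control cultures of the same strain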; conditions: S. cerevisiae mlh1 strain growth inhibition, hits give high values
Summary of the method: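 Compounds are applied to a genetically altered yeast strain, and its growth is compared with that of vehicle-treated cultures to give percent inhibition.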

[15] = at 5.0 µM (retest, dose inferred, filed as 0.5)
[16] = at 50.0 µM (retest, dose inferred, filed as 5.0)

Measured: growth inhibition

CC(=O)Nc1ccc(/C=C/[N+](=O)[O-])cc1
active: [1]; at 100.0 µM 97% | [2]; at 100.0 µM 99% | [3]; at 33.0 µM 91% | [3]; [16] 94% | [3]; at 50.0 µM 85% | [3]; at 100.0 µM 98% | [4]; at 100.0 µM 95% | [5]; [16] 72% | [6]; at 100.0 µM 71% | [8]; at 100.0 µM 72% | [9]; at 100.0 µM 99% | [10]; [16] 91% | [10]; at 50.0 µM 94% | [11]; at 100.0 µM 92%
inactive: [1]; at 1.2 µM 19% | [1]; at 3.7 µM 23% | [1]; at 11.0 µM 43% | [1]; at 33.0 µM 69% | [2]; at 1.2 µM -2% | [2]; at 3.7 µM -4% | [2]; at 11.0 µM -1% | [2]; at 33.0 µM 20% | [3]; at 1.2 µM 31% | [3]; at 3.7 µM 35% | [3]; [15] -66% | [3]; at 11.0 µM 67% | [4]; at 1.2 µM -1% | [4]; at 3.7 µM -2% | [4]; [15] -42% | [4]; at 11.0 µM 14% | [4]; at 33.0 µM 3% | [4]; [16] 33% | [4]; at 50.0 µM 53.4% | [5]; [15] -43% | [5]; at 50.0 µM 47.6% | [6]; at 1.2 µM -3% | [6]; at 3.7 µM -1% | [6]; at 11.0 µM 3% | [6]; at 33.0 µM 10% | [7]; [15] -55% | [7]; [16] -19% | [7]; at 50.0 µM 46.2% | [8]; at 1.2 µM -4% | [8]; at 3.7 µM -5% | [8]; [15] -61% | [8]; at 11.0 µM 1% | [8]; at 33.0 µM 6% | [8]; [16] 43% | [8]; at 50.0 µM 68.8% | [9]; at 1.2 µM -3% | [9]; at 3.7 µM 11% | [9]; at 11.0 µM 15% | [9]; at 33.0 µM 52% | [10]; [15] -96% | [11]; at 1.2 µM 3% | [11]; at 3.7 µM 6% | [11]; at 11.0 µM 12% | [11]; at 33.0 µM 25%

CN1C(=O)c2ccc3ccccc3c2C1=O
inactive: [1]; at 1.2 µM 7% | [1]; at 3.7 µM 11% | [1]; at 11.0 µM 35% | [1]; at 33.0 µM 53% | [1]; at 100.0 µM 68% | [12]; at 1.2 µM 8% | [12]; at 3.7 µM 12% | [12]; at 11.0 µM 42% | [12]; at 33.0 µM 58% | [12]; at 100.0 µM 52% | [2]; at 1.2 µM 1% | [2]; at 3.7 µM 1% | [2]; at 11.0 µM 20% | [2]; at 33.0 µM 18% | [2]; at 100.0 µM 25% | [3]; at 1.2 µM 12% | [3]; at 3.7 µM 32% | [3]; [15] 4% | [3]; at 11.0 µM 61% | [3]; at 33.0 µM 63% | [3]; [16] 62% | [4]; at 1.2 µM -5% | [4]; at 3.7 µM 0% | [4]; [15] 0% | [4]; at 11.0 µM 0% | [4]; at 33.0 µM 17% | [4]; [16] 29% | [4]; at 50.0 µM 41.9% | [4]; at 100.0 µM 26% | [5]; [15] 27% | [5]; [16] 54% | [5]; at 50.0 µM 43% | [6]; at 1.2 µM 3% | [6]; at 3.7 µM 6% | [6]; at 11.0 µM 18% | [6]; at 33.0 µM 21% | [6]; at 100.0 µM 27% | [7]; [15] -39% | [7]; [16] 6% | [7]; at 50.0 µM 33.4% | [8]; at 1.2 µM 6% | [8]; at 3.7 µM 8% | [8]; [15] 4% | [8]; at 11.0 µM 37% | [8]; at 33.0 µM 35% | [8]; [16] 37% | [8]; at 50.0 µM 48.8% | [8]; at 100.0 µM 32% | [13]; at 1.2 µM 2% | [13]; at 3.7 µM 3% | [13]; at 11.0 µM 12% | [13]; at 33.0 µM 24% | [13]; at 100.0 µM 39% | [14]; at 1.2 µM 2% | [14]; at 3.7 µM 3% | [14]; at 11.0 µM 22% | [14]; at 33.0 µM 29% | [14]; at 100.0 µM 27% | [9]; at 1.2 µM 0% | [9]; at 3.7 µM 1% | [9]; at 11.0 µM 14% | [9]; at 33.0 µM 25% | [9]; at 100.0 µM 42% | [10]; [15] -25% | [10]; [16] 40% | [10]; at 50.0 µM 23.3% | [11]; at 1.2 µM 6% | [11]; at 3.7 µM 15% | [11]; at 11.0 µM 45% | [11]; at 33.0 µM 39% | [11]; at 100.0 µM 35%
active: [3]; at 50.0 µM 84.5% | [3]; at 100.0 µM 70%
